TWEAK Fn14 block = inhibitors of TWEAK-Fn14 signaling, primary screen, luciferase reporter cells, uHTS; TWEAK-stimulated Fn14 reporter cells, luciferase luminescence, 8 h; inhibition, % at 10 µM; 360,000 tested, 2% active; AID 1159606, 2016; in the data active = inhibition above about 50%
TROY signal inh = inhibitors of TROY-driven NF-kB signaling, primary screen, Q293 LMP1-TROYcd cells, NF-kB luciferase, uHTS; AID 1347056, 2019; inhibition, % at 10 µM; Q293 LMP1-TROYcd NF-kB luciferase reporter, 4 h; 360,000 tested, 0.98% active;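 active = compounds whose plate-normalised and pattern-corrected inhibition of the luciferase reporter signal at the single screening dose is 50% or more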
HIF-2a block = HIF-2a reporter inhibitors, primary screen, luminescence, 786-0 RCC cells. 786-0 RCC cells HIF-2a reporter, luciferase luminescence, overnight. inhibition, % at 18.8 µM. 360,000 tested, 0.72% active. AID 624352, 2012;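 active = inhibition of the luminescence signal of 40% or more relative to plate controls, in a single-dose primary screen at 18.75 µM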
CF NFkB block = inhibitors of PAF-induced NF-kB signaling, primary screen, cell-based, GFP fluorescence, uHTS | KKLEB NF-kB-GFP reporter, GFP fluorescence overnight | inhibition, % at 5 µM | 360,000 tested, 0.86% active | AID 588850, 2011;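 active = at least 50% inhibition at 5 µM, scaled per plate between neutral and stimulator controls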;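 note: PAF is a Pseudomonas aeruginosa culture filtrate used as stimulus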
KKLEB cytotox = cytotoxicity in KKLEB CF airway cells, primary screen, cytotoxicity control for CF NF-kB inhibitor project, cell-based, uHTS, fluorescence assay plates. KKLEB CF airway cells viability, ATPlite luminescence, overnight; stronger effect = lower value; cells stimulated with P. aeruginosa culture filtrate. activity change (cytotoxicity), % at 5 µM. 360,000 tested, 0.36% active;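 active = corrected activity change at or below -50% at 5 µM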
Peg3 prom inh = Peg3 promoter-driven luciferase inhibitors, primary screen, cell-based, HeLa, luciferase luminescence | HeLa PEG-Prom luciferase reporter, overnight | inhibition, % at 20 µM | 360,000 tested, 1.7% active;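 active = inhibition of at least 50% at 20 µM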
Mdm2 MdmX conf = retested Mdm2-MdmX interaction blockers, confirmation, cell-based, luminescence, single concentration, set 2; shares compounds with HIF-2a block; SaOS-2 split-luciferase Mdm2/MdmX complementation; AID 504601, 2011; 740 tested, 99% active; inhibition, % at 8 µM;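 active = mean inhibition of the luminescence signal across two replicates at or above 26 percent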
HIF-2a conf = HIF-2a reporter inhibitor retest, confirmation, luminescence, 786-0 RCC cells; shares compounds with HIF-2a block; HIF-2a luciferase reporter luminescence, overnight; inhibition, % at 18.8 µM; 1,800 tested, 56% active;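 active = mean inhibition across four replicates of at least 40 percent at the single tested concentration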
HIF-1a counter = HIF-1a luciferase reporter signal reduction – MiaPaCa-2 cells, single concentration, counter-screen for HIF-2a inhibitor project, confirmation; 1,800 tested, 72% active; AID 651589, 2012; MiaPaCa-2 HIF-1a luciferase reporter, desferoxamine, overnight; shares compounds with HIF-2a block; inhibition, % at 18.8 µM;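 active = mean inhibition of the reporter signal across four replicates at the single tested dose of 50% or more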
Hits are given with their value; i = inactive; nt = not tested or not shown; ! = a repeat was not active. Compounds with a hit are over-represented: about 4% of the library has one in this group of screens.

SMILES	TWEAK Fn14 block	TROY signal inh	HIF-2a block	CF NFkB block	KKLEB cytotox	Peg3 prom inh	Mdm2 MdmX conf	HIF-2a conf	HIF-1a counter
CCOC(=O)c1c(C)oc2cc(Cl)c(O)c(CN(C)C)c12	i	i	i	i	i	i	nt	nt	nt
COc1ccccc1-c1cc(C(F)(F)F)nc(S(=O)(=O)CCCC(=O)O)n1	i	i	i	i	i	i	nt	nt	nt
CCOC(=O)C1=C(C)OC(=Cc2ccccc2)C1=O	i	i	i	i	i	i	nt	nt	nt
CC1(C(=O)NC2CCCC2)CCC(=O)N1CCOc1ccccc1 (configuration not stated)	i	i	i	i	i	i	nt	nt	nt
COc1ccc(/C=N/NC(=O)c2cccc(C(=O)N/N=C/c3ccc(OC)c(OC)c3)n2)cc1OC	i	i	i	i	i	i	nt	nt	nt
NC(CCc1ccccc1)c1csc(Nc2ccc(C(=O)NCCCO)cn2)n1 (configuration not stated)	i	i	i	i	i	i	nt	nt	nt
CCOCCCNC(=O)/C(C#N)=C/c1ccc(Cl)c([N+](=O)[O-])c1	i	i	92.1	i	i	105.0	nt	i	101.7
CCc1nnc(NC(=O)C2Cc3ccccc3CN2S(=O)(=O)CC)s1 (configuration not stated)	i	i	i	i	i	i	nt	nt	nt
CN(Cc1c(C(=O)N/N=C/c2ccc(F)cc2)nnn1-c1nonc1N)C1CCCCC1	i	i	i	i	i	i	nt	nt	nt
COC(=O)Cc1ccc(NC(=O)c2ccc(C(C)(C)C)cc2)cc1	i	i	90	i	i	i	nt	94	i
O=C(CCl)Nc1cccc(S(=O)(=O)N2CCCCCC2)c1	i	i	46	i	i	73	nt	i	67
CN(C)c1ccc(C(=O)N2CCC2(C)C(=O)O)cc1 (configuration not stated)	i	i	i	i	i	i	nt	nt	nt
COc1ccc(C(=O)/C=C/C(=O)N(CC(=O)NC2CCCCC2)Cc2ccccc2)c(O)c1	i	i	71	71	i	109	nt	98	103
CCOC(=O)C(C)(C)N(Cc1ccc(C)cc1)S(=O)(=O)c1ccc(Cl)c([N+](=O)[O-])c1	60	i	61	i	i	105	nt	i	105
CCN1CCN(Cc2ccc(NC(=O)c3ccc(C)c(NC(=O)c4c[nH]c5cc(C(F)(F)F)ccc5c4=O)c3)cc2C(F)(F)F)CC1	i	i	67!	94	-83	103	102	i	101
COc1ccc(CNc2ncc(-c3ccc(F)cc3)n2C)c2ccccc12	57.6	i	40.9	i	i	59.5	nt	92.7	104.1
COCCn1c(C)cc(C(=O)CSc2ccc(NC(C)=O)cc2)c1C	i	i	i	i	i	i	nt	nt	nt
O=C(CN1CCCc2ccccc21)N1CCc2ccccc21	i	i	i	i	i	i	nt	nt	nt
CCN1CCN(c2ccc(NC(=O)c3ccc([N+](=O)[O-])o3)cc2Cl)CC1	i	i	63.7	89.2	i	102.1	nt	49.0	57.8
COc1c(-c2ccc(O)cc2)oc2cc(O)cc(O)c2c1=O	i	i	i	i	i	i	nt	nt	nt
O=C(O)c1cc(N/N=C/c2ccc3c(c2)OCCO3)ccc1Cl	i	i	62	i	i	i	nt	80	i
Clc1ccc2nnnc(-c3ccccc3)c2c1	i	i	83	i	i	i	nt	71	103
Cc1ccc(C)c(CN2C(=O)c3ccccc3S(=O)c3ccc(C(=O)N4CCN(c5ccccn5)CC4)cc32)c1 (configuration not stated)	i	i	i	i	i	i	101	nt	nt
CCOC(=O)c1c(C)nn(-c2ccc(NC(=O)c3c(C)noc3C)cc2)c1C	i	i	65.5	i	i	i	nt	80.3	i
CCCCn1c(=NC(C)=O)c(C#N)cc2c(=O)n3cccc(C)c3nc21	i	i	i	i	i	i	nt	nt	nt
SMILES	TWEAK Fn14 block	TROY signal inh	HIF-2a block	CF NFkB block	KKLEB cytotox	Peg3 prom inh	Mdm2 MdmX conf	HIF-2a conf	HIF-1a counter
CCC(=O)OCCNc1cc(SCCC(=O)OC)c2nonc2c1[N+](=O)[O-]	i	i	i	i	i	i	nt	nt	nt
COc1ccc(C2=Nn3c(nnc3-c3ccccc3OC)SC2)cc1OC	i	i	43	53	i	i	nt	i	i
COc1ccccc1N1C(=O)C=C(Sc2nc(C)cc(C)n2)C1=O	i	i	57.7	i	i	87.0	nt	62.8	i
COc1ccc(/C=N/NC(=O)c2cc(C34CC5CC(CC(C5)C3)C4)[nH]n2)cc1O	i	i	55	i	i	i	nt	i	i
Cc1ccc(S(=O)(=O)NNC(=O)Nc2cccc(C)c2C)c(C)c1	i	i	i	i	i	i	nt	nt	nt
CC(C)(C)c1ccc(/C=C(\c2nc3ccccc3[nH]2)S(=O)(=O)c2ccccc2)cc1	94.8	i	95.1	94.5	-70.3	104.2	102.7	97.1	107.8
N#Cc1cccc(C(=O)Nc2cc(S(=O)(=O)N3CCOCC3)ccc2N2CCCC2)c1	i	i	i	i	i	i	nt	nt	nt
CCOC(=O)C(C(=O)OCC)C(C(=O)OCC)N1CCOCC1 (configuration not stated)	i	i	90	i	i	106	nt	98	107
COC(=O)c1ccc2c(=O)n(CCCCCC(=O)O)c(=O)[nH]c2c1	i	i	i	i	i	i	nt	nt	nt
COC(=O)COc1ccc(-c2nccc(-c3ccc(Br)cc3)n2)cc1	i	i	40.7	i	i	i	nt	42.8	i
NC(=O)COc1ccc(C(=O)/C=C2/C(=O)Nc3ccccc32)cc1	i	i	46	i	i	i	nt	i	i
COc1ccccc1N(Cc1cc(=O)[nH]c2ccccc12)C(=O)c1ccccc1	81	82	67	i	i	i	nt	i	i

High-throughput results: PubChem, Sanford-Burnham Center for Chemical Genomics
